Test results as given in PMC4552634, “A New Set of Chemical Starting Points with Plasmodium falciparum Transmission-Blocking Potential for Antimalarial Drug Discovery” (PLoS ONE, 2015).
In all, about 13,000 compounds went through this assay and about 3,200 (25%) showed an effect of 50% or more. The list shows a part of the results.

test system: P. falciparum stage V gametocytes; set-up: BacTiter-Glo ATP luminescence viability of purified stage V gametocytes in 384-well plates, per cent inhibition versus DMSO; details: 48 h, 5 µM; inhibitor

Row | SMILES | % Inhibition [%]
1 | O=C(NC1CCN(Cc2ccccc2)CC1)c1cc(-c2ccncc2)nc2ccc(Cl)cc12 [TCMDC-124995] | 9.958
2 | COc1ccc2nccc([C@@H](O)CN3CCC(NCc4cc5cccnc5[nH]4)CC3)c2n1 [TCMDC-140769] | 87.86
3 | COc1ccc(-c2nonc2NC(=O)c2ccc(C(C)(C)C)cc2)cc1OC [TCMDC-125404] | 42
4 | NC(N)=Nc1nc(-c2cccc(NC(=O)NCCc3c[nH]c4ccc(OCc5ccccc5)cc34)c2)cs1 [TCMDC-139557] | -16.48
5 | Cc1nc2c(Nc3nc(-c4ccncc4)cs3)ncnc2n1-c1ccccc1Cl [TCMDC-136288] | 72.25
6 | COc1cc(Cc2cnc(N)nc2N)cc(OCCCC#N)c1OC [TCMDC-138040] | -4.212
7 | O=C(Nc1ccc(Cl)cc1Cl)N[C@H]1CCN(CCCCCNC(=O)C2CC2c2ccc(Cl)c(Cl)c2)C1 (stereo partly shown) [TCMDC-136268] | -5.844
8 | O=C(Nc1ccc(-c2cccc(-c3nc4ccc(F)cc4[nH]3)c2)cc1)Nc1ccsc1 [TCMDC-133218] | -7.279
9 | Fc1cc(Cl)ccc1Nc1ccnc2cc(-c3scnc3CNCCN3CCOCC3)ccc12 [TCMDC-138442] | 15.08
10 | Cc1cc(Nc2ccc(C)c(C)c2)n2nc(C)nc2n1 [TCMDC-124418] | 9.818
11 | COc1cc(C(=O)N2CCOC(CCN3CCC[C@H]3C(=O)Nc3ccccc3)(c3ccc(Cl)c(Cl)c3)C2)cc(OC)c1OC (stereo partly shown) [TCMDC-135571] | 90.6
12 | COc1cc(OC)cc(-c2nnc(Sc3ccc(C#N)c([N+](=O)[O-])c3)n2C)c1 [TCMDC-135576] | 42.48
13 | O=C(NCC1CCC(CNCCc2ccccc2)CC1)Nc1ccc(Cl)c(Cl)c1 (stereo not shown) [TCMDC-140704] | -8.295
14 | CS(=O)(=O)CCNc1cc(N2CCc3ncnc(Nc4ccc(OCc5cccc(F)c5)c(Cl)c4)c3C2)ncn1 [TCMDC-135477] | 58.91
15 | CC(=O)C1(c2ccccc2)CCN(CCC2(c3ccc(Cl)c(Cl)c3)CN(C(=O)Nc3cccc(C(F)(F)F)c3)CCO2)CC1 (stereo not drawn) [TCMDC-135342] | 34.05
16 | CN1CCCc2ccc(NC(=O)c3cc(-c4ccc(Cl)cc4)cs3)cc2C1 [TCMDC-133946] | 39.01
17 | C(=NNc1ccnc2ccccc12)c1ccncc1 [TCMDC-142016] | -6.172
18 | CNC(=O)NC1=NC(C)(C)N(OCc2ccc(Cl)c(Cl)c2)C(NC(=O)NC)=N1 [TCMDC-131694] | 10.36
19 | CCN(CC)CCCCOc1ccc2c(c1)C(=O)c1cc(OCCCCN(CC)CC)ccc1-2 [TCMDC-124163] | 88.71
20 | Cc1ccc(Cc2cccc3nc(N)nc(N)c23)cc1 [TCMDC-137730] | -6.399
21 | CN1CCC(N(Cc2ccc(N3CCN(Cc4c[nH]c5ccc(Cl)cc45)CC3)nc2)C2CC2)CC1 [TCMDC-125090] | 56.06
22 | Oc1ccc(-c2ccccc2)cc1CNC1CCCCC1 [TCMDC-137603] | -11.44

Row | SMILES | % Inhibition [%]
23 | COc1cc(C(=O)N2N=C(c3c(-c4ccccc4)c4cc(Br)ccc4[nH]c3=O)CC2c2cccc([N+](=O)[O-])c2)cc(OC)c1OC (stereo not drawn) [TCMDC-124218] | 43.01
24 | O=C(NCCc1cccc(F)c1)c1cc(Br)cc(N2CCN(c3ccncc3)CC2)c1 [TCMDC-135145] | 3.253
25 | CS(=O)(=O)c1ccc(Nc2ncc(-c3ccc(S(C)(=O)=O)cc3)c(OCC(F)(F)F)n2)cc1 [TCMDC-138524] | 24.49
26 | CCCN(CCC)C(C)CCC(C)Nc1c2ccc(Cl)cc2nc2ccc(OC)cc12 (stereo not shown) [TCMDC-137516] | 50.36
27 | Cc1cccc(CN2CCCC3(CCN(Cc4ccccc4O)C3)C2)c1 (stereo not shown) [TCMDC-124654] | 29.07
28 | ON=C(c1nc2ccccc2[nH]1)c1nc2ccccc2[nH]1 [TCMDC-125758] | 102.3
29 | Cc1ccc(OCCCON2C(N)=NC(N)=NC2(C)C)cc1C [TCMDC-131650] | 7.659
30 | Cc1cccc2nc(-c3ccc(-c4cccc(CNCC5CCCO5)c4)cc3)[nH]c12.O=C(O)C(F)(F)F (stereo not shown) [TCMDC-133098] | -5.371
31 | COc1ccc2nccc(N(C)CC3(O)CCN(CCc4ccc5c(c4)NC(=O)CS5)CC3)c2n1 [TCMDC-141472] | 49.29
32 | COc1ccc(CNCc2ccsc2)cc1-c1ccc(S(=O)(=O)NCCN2CCCC2)s1 [TCMDC-132298] | 91.71
33 | Cc1ccc(OCCCCON2C(N)=NC(N)=NC2(C)C)cc1C [TCMDC-131655] | 1.03
34 | COc1ccc2nc(C)cc(NN=Cc3ccc(F)cc3)c2c1 [TCMDC-123973] | 111.2
35 | C=CCn1c(Cc2ccccc2)nnc1Sc1ccc(C#N)c([N+](=O)[O-])c1 [TCMDC-135614] | 45.02
36 | Cc1sc2ncnc(Sc3nnc(N)s3)c2c1C [TCMDC-124542] | 96.33
37 | CC(C)CNC(=S)N1CCCN(c2nc3ccc(Cl)cc3s2)CC1 [TCMDC-139465] | 24.85
38 | Cc1ccccc1C1CCN(C2CCC(NC(=O)c3ccc(-c4ccccc4)s3)CC2)CC1 (stereo not shown) [TCMDC-134113] | -48.7
39 | CN(C)c1ccc(CN2CCC(NC(=O)c3ccc(-c4ccccc4Cl)s3)CC2)cc1 [TCMDC-134328] | -0.5721
40 | Cc1nc(-c2nc(NCc3ccccn3)ncc2-c2ccsc2)sc1C [TCMDC-125360] | 31.08
41 | CCCCCCCN1CCC(CC(=O)Nc2ccnc3ccc(OC)cc23)C(CC)C1 (stereo not shown) [TCMDC-139299] | -28.07
42 | COC[C@H]1CCCN1Cc1ccc(-c2ccc(-c3nc4ccccc4[nH]3)s2)cc1 [TCMDC-136785] | -1.728
43 | Cc1cccc2[nH]c(-c3ccc(-c4cccc(NCc5cn6cccnc6n5)c4)cc3)nc12 [TCMDC-136896] | -19.99
44 | O=C(Nc1ccc(F)cc1)NC1CCN(c2ccnc3cc(Cl)ccc23)C1 (stereo not shown) [TCMDC-133407] | -45.03

Row | SMILES | % Inhibition [%]
45 | CN1CCCC(CN2CCN(Cc3cccc(-c4ccc(-c5nc6ccc(F)cc6[nH]5)cc4)c3)CC2)C1 (stereo not shown) [TCMDC-133891] | 104.2
46 | O=C(COc1ccccc1)N(Cc1ccc(-c2ccc(CNC3Cc4ccccc4C3)cc2)cc1)C1CCNCC1 [TCMDC-141450] | 110
47 | CCCc1cc(Cc2cnc(N)nc2N)cc(OCCCCCC(=O)O)c1OC [TCMDC-137182] | 2.989
48 | O=C(Nc1ccc(CC(=O)N2CCc3cc(Cl)c(N4CCN(C/C=C/c5ccccc5)CC4)cc32)cc1)Nc1cccc([N+](=O)[O-])c1 [TCMDC-139475] | 6.892
49 | COc1ccc(NC(=O)c2ccc(Br)c(C)c2)cc1N1CCN(Cc2ccccc2)CC1 [TCMDC-139031] | -19.8
50 | CC(C)N(C(=O)CSc1nc2cc(Cl)ccc2c(=O)n1Cc1ccccc1)C(C)C [TCMDC-123612] | 6.529
51 | Cc1cccc(-c2cccc(CNc3nc(NCCc4ccc(O)cc4)nc(N4CCNCC4)n3)c2)c1 [TCMDC-133810] | 31.6
52 | COc1coc(C(=O)NC2CCN(CC3(c4ccc(Cl)cc4)CCC3)CC2)c1OC [TCMDC-124835] | 70.44
53 | COc1ccc(CCn2c(C3CCCCC3)nc3oc4ccccc4c(=O)c3c2=O)cc1 [TCMDC-125003] | 26.12
54 | COc1ccc(OC)c(C(O)C(C)NCc2cc(Cl)ccc2O)c1 (stereo not shown) [TCMDC-137921] | 36.34
55 | O=c1nc(C=Cc2ccc(Br)cc2)oc2ccccc12 [TCMDC-123878] | 22.17
56 | COc1cc2nc(SCCCC#N)n(C3CCCCCC3)c(=N)c2cc1OC [TCMDC-123768] | 60.07
57 | COc1c(C2CCN(CCCCNC(=O)c3ccc(-c4ccc(C(F)(F)F)cc4)c(C(=O)OC(C)C)c3)CC2)ccc2c1CCCC2 [TCMDC-138744] | 32.47
58 | C=C1C(C(=O)OCC)=CN(CC)c2cc(O[C@@H]3CCN(C(=O)OC(C)(C)C)C3)ccc21 [TCMDC-135647] | 15.51
59 | Cc1cc(-c2ccc(NC(=O)Nc3ccc4nccc(N5CCN(C)CC5)c4c3)cc2C)cc(C)n1 [TCMDC-139355] | 10.84
60 | O=C(CSc1cccc[n+]1[O-])c1ccc(Cc2ncc(C(F)(F)F)cc2Cl)s1 [TCMDC-125823] | 10.92
61 | [O-][S+]1c2ccccc2Sc2ccccc21 [TCMDC-124300] | -7.237
62 | COc1ccc2nccc([C@@H](O)CN3CCC(NC(=O)c4ccc(Oc5ccccc5)cc4)CC3)c2c1 [TCMDC-141028] | -18.23
63 | Clc1ccccc1CNc1noc(-c2sccc2Br)n1 [TCMDC-134189] | -9.305
64 | CCCCCCOc1ccc(C(=O)NCCC2CCN(CCCCCNC(=O)C=Cc3ccc(Cl)c(Cl)c3)CC2)cc1 [TCMDC-139569] | 13.58
